About 810 (0.43%) of roughly 190,000 compounds were called active. This is one part of a sample in which actives are shown more often than they occur. A number with no mark means an inactive call. Cut-off read from the data, not from the text of the source: active = inhibition above about 50%; inactive = the rest.

The assay deals with Mannose-6-phosphate isomerase (Homo sapiens) (UniProt P34949). Put plainly: MPI enzyme activity inhibition – biochemical, fluorescence intensity, coupled assay, primary screen (AID 1209).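 Note: plate controls were DMSO vehicle for no effect and wells lacking substrate for full effect.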 Particulars: purified PMI enzyme, at 20 µM, active compounds read high.
Mannose-6-phosphate isomerase (Homo sapiens), sequence (P34949 whole entry, looked up): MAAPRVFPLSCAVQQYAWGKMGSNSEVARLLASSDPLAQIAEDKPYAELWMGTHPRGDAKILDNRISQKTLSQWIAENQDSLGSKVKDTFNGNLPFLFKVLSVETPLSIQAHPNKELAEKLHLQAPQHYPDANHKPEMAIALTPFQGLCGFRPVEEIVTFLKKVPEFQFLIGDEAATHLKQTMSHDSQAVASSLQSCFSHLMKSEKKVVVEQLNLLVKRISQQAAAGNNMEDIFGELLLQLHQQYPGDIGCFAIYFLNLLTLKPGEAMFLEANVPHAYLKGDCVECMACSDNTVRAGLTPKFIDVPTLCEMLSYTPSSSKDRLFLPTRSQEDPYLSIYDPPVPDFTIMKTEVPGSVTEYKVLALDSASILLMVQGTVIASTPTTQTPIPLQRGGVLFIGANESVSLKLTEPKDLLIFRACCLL
For `COC(=O)C1=C(C(=O)OC)SC2(S1)C(C(=O)OC)=C(C(=O)OC)SC1=C2c2cc(C)cc(C)c2NC1(C)C`, the inhibition (usually the change of the read-out against control, counted positive when it falls) was 18.1%.

As to `Cc1cc(NCCCN2CCOCC2)n2nc(C)c(-c3ccccc3)c2n1`, the inhibition is -1.9%.

Turning to `Fc1ccc(C2=CC(c3ccco3)n3ncnc3N2)cc1` (stereo not drawn), the inhibition was -42.5%.

In the case of `O=S(=O)(Nc1cc(Sc2cccc3cccnc23)c(O)c2ccccc12)c1ccc(F)cc1`, the inhibition was 2.1%.

Regarding `Cc1cc(C)nc(NC(=O)c2csnn2)c1`, the inhibition was -0.9%.

Take `CC(=O)Nc1ccc(S(=O)(=O)NNC(=O)COc2ccc(C)cc2)cc1`: the inhibition was 0.9%.

For `CC[n+]1ccccc1/C=C/c1ccc(N(C)C)cc1`, the inhibition is 26.1%.

In the case of `C=C(C)C1Cc2c(C)nn(-c3ccccn3)c2C1` (stereo not drawn), the inhibition is -7.4%.

Regarding `CCc1ccc(C(=O)CSc2ncn[nH]2)cc1`, the inhibition was 42.1%.

As for `CCCCNC(=S)NNC(=O)c1csc(C)c1CC`, the inhibition was -8.1%.

For the compound `C=CCSc1nc2sc3c(c2c(=O)n1CC=C)CCc1ccccc1-3`, the inhibition is 10.5%.

As for `COc1cccc2cc(C(C)N(CCCN3CCOCC3)C(=S)Nc3cccc(C)c3)oc12` (stereo not drawn), the inhibition was 5.2%.

As to `Cc1c(N=CC=Nc2c(C)n(C)n(-c3ccccc3)c2=O)c(=O)n(-c2ccccc2)n1C`, the inhibition was -0.3%.

On to `CC1CCCN(CCC(=O)Nc2ccc(Br)cc2)C1` (stereo not drawn), for which the inhibition is -13.4%.

Regarding `CN(C)c1ccc(N=Cc2ccco2)cc1`, the inhibition was 44.6%.

Regarding `COc1ccc2c(C#N)c3ccccn3c2c1`, the inhibition was 39.7%.

As to `O=C(COc1ccccc1[N+](=O)[O-])N/N=C/c1ccc(O)c([N+](=O)[O-])c1`, the inhibition was -10.2%.

For `COc1ccc(Cn2c(-c3ccc(Br)cc3)c[n+]3ccccc23)cc1`, the inhibition was -1.6%.

As to `COC(=O)c1ccc(NC(=O)CSc2nnc(C)n2-c2ccccc2)cc1`, the inhibition was 9.9%.

For the compound `Clc1nssc1=Nc1ccc(Br)cc1`, the inhibition was 81.6% (active).

`Cc1ccc(/C=C2/SC(=S)N(CCCC(=O)Nc3ccc(O)cc3)C2=O)cc1`: the inhibition is 22.7%.

As to `CCOC(=O)c1sc(N/N=C/c2cccc(C)c2)nc1C`, the inhibition was 7.8%.

As for `O=C(Nc1cc2c(oc1=O)CCCC2=O)c1cccc(Cl)c1`, the inhibition was -17.4%.

Consider `CC(C)c1ccc(O)c(NC(=S)NC(=O)CCc2ccccc2)c1`, for which the inhibition was 12.8%.

With `O=C(CSC(=S)N1CCCC1)c1cc(Br)cc(Br)c1O`, the inhibition is 33.3%.

Take `Cc1nn(Cc2ccc(Cl)cc2)c(C)c1NC(=O)c1noc2c1CCCCC2`: the inhibition was 15.5%.

Take `CCOc1ncccc1C(=O)Nc1nc(SC)ns1`: the inhibition was -7%.

Turning to `COc1ccc2cc(/C(C)=N/NC(=O)C3CC3)ccc2c1`, the inhibition was -1.6%.

Regarding `O=C(COC(=O)[C@@H]1CCCN1S(=O)(=O)c1ccccc1F)Nc1ccc(OC(F)F)cc1`, the inhibition was 9.6%.

In the case of `COc1ccc(OC)c(-c2nnc(NC(=O)C(C)Sc3nncn3C)s2)c1` (stereo not drawn), the inhibition is 97.9% (active).

Consider `CCN(C(=S)NCc1ccccc1)c1cccc2ccccc12`, for which the inhibition was 6.3%.

As for `O=C(Nc1ccc(N=Nc2ccccc2)cc1)c1ccccc1Cl`, the inhibition was 2.6%.

Take `CC(C)=C1C2CCC1C1C(=O)N(c3nccs3)C(=O)C21` (stereo not drawn): the inhibition was -3.3%.

Regarding `O=C(COc1ccc(Cl)cc1)NCC(=O)N/N=C/c1cccs1`, the inhibition is 2.8%.

As to `CCN=c1scc(-c2cccs2)n1/N=C/c1cc(OC)ccc1O`, the inhibition is -5%.

With `CO[C@H]1C=CO[C@@]2(C)Oc3c(C)c(O)c4c(O)c(c(C=NN5CCN(C)CC5)c(O)c4c3C2=O)NC(=O)C(C)=CC=C[C@H](C)[C@H](O)[C@@H](C)[C@@H](O)[C@@H](C)[C@H](OC(C)=O)[C@@H]1C`, the inhibition was 7%.

Turning to `CN1CCN(C(=O)c2sc(=S)n(-c3ccccc3)c2N)CC1`, the inhibition was 2.8%.

As for `O=[N+]([O-])c1ccccc1NC(=S)N/N=C/c1ccc(O)c(O)c1`, the inhibition is 54.1% (active).

Turning to `CC1=C(C(N)=O)C(c2cccs2)NC(=S)N1` (stereo not drawn), the inhibition was -11.8%.

For `O=S(=O)(/C=C/c1ccccc1)N1CCN(Cc2ccccc2)CC1`, the inhibition was -1.6%.

With `CCOC(=O)c1sc(NC(=O)CSc2nnnn2-c2ccccc2)c(C(=O)OCC)c1C`, the inhibition was 14.3%.

As to `CSc1ccc(/C=C/c2ccc3cccc(O)c3n2)cc1`, the inhibition is -33.5%.

`COc1ccc(NC(=O)c2ccc3nc[nH]c3c2)c(OC)c1`: the inhibition is 8.4%.

On to `C/C(=C\C(=O)O)C(=O)Nc1nccs1`, for which the inhibition was -3.3%.

With `COc1ccc(-c2csc(NC(=O)Cc3cccc4ccccc34)c2C(=O)O)cc1`, the inhibition was -0.1%.

Turning to `Cc1ccc(S(=O)(=O)N(C)C)cc1NC(=S)Nc1ccc2[nH]c(=O)[nH]c2c1`, the inhibition is 44.5%.

As for `Cc1ccc(NC(=S)Nc2cccc3cnccc23)c(C)c1`, the inhibition is 37.8%.

Regarding `Cc1ccc(S(=O)(=O)Nc2ccc(O)c(Sc3ncn[nH]3)c2)cc1`, the inhibition is 15.2%.

Take `Cc1ccc(-c2cn3c(n2)SCC3)cc1`: the inhibition is -3.8%.

As to `COc1ccccc1-n1c(SCC(=O)NCc2ccc3c(c2)OCO3)nc2cc([N+](=O)[O-])ccc21`, the inhibition was 59.9% (active).

In the case of `COc1ccc2c(c1)-c1nc(/N=C/c3cccc(OC)c3O)sc1CC2`, the inhibition is 65.8% (active).

With `COc1ccc(N=C2SCC(=O)N2Cc2ccccc2)cc1`, the inhibition is -10.8%.

`Cc1ccccc1CNC(=O)Cc1cccs1`: the inhibition is 2%.

`CO[C@H]1C=CO[C@@]2(C)Oc3c(C)c(O)c4c(O)c(c(C=NN5CCN(C6CCCC6)CC5)c(O)c4c3C2=O)NC(=O)C(C)=CC=C[C@H](C)[C@H](O)[C@@H](C)[C@@H](O)[C@@H](C)[C@H](OC(C)=O)[C@@H]1C`: the inhibition is 50.8% (active).

`CCOC(=O)c1c(C)nc2ccc(C)cn12`: the inhibition is -2.7%.

Turning to `C(=N\N1CCN(Cc2ccccc2)CC1)/c1cccnc1`, the inhibition is 9.3%.

Regarding `CCOc1c(Cl)cc(CNC(C)(C)CC(C)(C)C)cc1OC`, the inhibition was 4.6%.

For `Oc1ccc(/C=N/N=C(c2ccccc2)c2ccccc2)c(O)c1O`, the inhibition was 67.9% (active).

Consider `Cc1nc([N+](=O)[O-])nn1C12CC3CC(CC(Cl)(C3)C1)C2`, for which the inhibition is 4.8%.

As for `Nc1c(NC2CCCCC2)c2ccccc2oc1=O`, the inhibition is 9.2%.

With `CCOC(=O)c1cc(CC)sc1/N=C/c1c(O)ccc2ccccc12`, the inhibition is 37.2%.

In the case of `CC(=O)Nc1ccc(N(C(=O)Cn2nnc3ccccc32)C(C(=O)NC2CCCC2)c2ccc(O)c(O)c2)cc1` (stereo not drawn), the inhibition was 61.2% (active).

With `Cc1nnc(SCC(=O)Nc2ccc3c(c2)OCCO3)n1N`, the inhibition was 11.3%.

`COC(=O)c1ccc(C2C(Oc3ccc(OC)cc3)C(=O)N2CCc2ccc(OC)c(OC)c2)cc1` (stereo not drawn): the inhibition was 52% (active).

`CCCCc1nc2c(=O)[nH]c3ccccc3c2o1`: the inhibition was 0.8%.

In the case of `CCn1c(N)c(C(=O)NCC2CCCO2)sc1=S` (stereo not drawn), the inhibition was 70.4% (active).

For the compound `CC(=O)c1cnc(-c2ccccc2Cl)s1`, the inhibition is 0.5%.

`CCOC(=O)c1oc2ccccc2c1NC(=O)CN1CCOCC1`: the inhibition is -0.8%.

As to `CCn1c2ccccc2c2nc3cc(S(=O)(=O)N4CCOCC4)ccc3nc21`, the inhibition was 70.3% (active).

Consider `O=C(O)c1ccc(-c2nc(-c3ccc(Cl)c(Cl)c3)cs2)cc1`, for which the inhibition was -3.3%.

In the case of `C/C=C/c1c(F)c(F)c(Oc2ccc(C(=O)O)cc2)c(F)c1F`, the inhibition is -3.5%.

With `Oc1ccc(-c2cn3c(n2)SCC3)cc1O`, the inhibition is 59.5% (active).

In the case of `O=C(CSC1=Nc2ccccc2C2CC=NN12)Nc1ccc(F)cc1Cl` (stereo not drawn), the inhibition is 12.3%.

In the case of `COc1ccc(/C=N/Nc2cc(N(C)C)nc(N(C)C)n2)cc1`, the inhibition was 61.2% (active).

On to `C/C(=N\Nc1nc(N2CCOCC2)nc(N2CCOCC2)n1)c1cccc([N+](=O)[O-])c1`, for which the inhibition was -11.8%.

With `COc1ccc(CNc2nc(-c3cccnc3)nn2C(=O)C(C)C)cc1`, the inhibition was 1.5%.

On to `Cc1c(C(=O)N/N=C/c2ccccc2)[nH]c2ccc(Cl)cc12`, for which the inhibition was 2.8%.

On to `CS(=O)(=O)Nc1ccc2[nH]c(=O)[nH]c2c1`, for which the inhibition was 3.3%.

With `O=C(O)CC1S/C(=N/N=C/c2ccc(-c3ccc(Cl)c([N+](=O)[O-])c3)o2)NC1=O` (stereo not drawn), the inhibition is -9%.

Consider `NC(=O)c1ccc(N=C2C(=O)Nc3ccc([N+](=O)[O-])cc32)cc1`, for which the inhibition was 52.5% (active).

For the compound `O=C(c1cnn2c(C(F)F)cc(C3CC3)nc12)N1CCOCC1`, the inhibition was 53.1% (active).

For the compound `CCOC(=O)c1cccc(C(=O)OCC)n1`, the inhibition is 7.8%.

Consider `CC1(C)CNc2cc(N)ccc2S1`, for which the inhibition is 82.8% (active).

`CS(=O)(=O)N(CC(=O)Nc1ccc(S(=O)(=O)N2CCCC2)cc1)c1ccccc1F`: the inhibition is 2.4%.

`Cc1ccc(OCC(=O)NCc2ccccc2)c([N+](=O)[O-])n1`: the inhibition is 20.4%.

As for `Cc1cc(Cl)ccc1N=c1ssnc1Cl`, the inhibition is 52.8% (active).

Turning to `Oc1ccc(/C=N/n2c(-c3ccco3)csc2=Nc2cccnc2)c(O)c1`, the inhibition is -1.6%.

With `CCCc1cc(C(=O)Cc2ccc(C(=O)OCC)o2)c(O)cc1O`, the inhibition was -21.9%.

Consider `O=C1CNC(=O)N1CC(O)Cn1c2ccccc2c2ccccc21` (stereo not drawn), for which the inhibition is 5.5%.

With `C(=N\n1cnnc1)/c1ccc(OCc2ccccc2)cc1`, the inhibition is -5.7%.

On to `COc1ccc(C=Nc2ccc3[nH]ncc3c2)c(O)c1`, for which the inhibition is 47.9%.

Consider `c1csc(-c2nn3c(C4COc5ccccc5O4)nnc3s2)c1` (stereo not drawn), for which the inhibition was 37.9%.

As to `O=C1CCCC/C1=C/Nc1ccc2c(c1)OCO2`, the inhibition is -14.5%.

These data come from PubChem BioAssay AID1209 (Sanford-Burnham Center for Chemical Genomics, 2008).
